Pf growth 48h = P. falciparum growth inhibition at 48 hours (one generation); P. falciparum luciferase growth in erythrocytes, 48 h; Potency, µM (series often up to 28.7 µM), hits mostly inhibitors; 310,000 tested, 5.9% active
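In quantitative HTS format, infected erythrocytes bearing luciferase-reporter parasites were treated for a single generation at 37 C. Luminescence after adding detection reagent served as the growth measure.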
SARS PLpro yeast = blocks SARS-CoV papain-like protease in a yeast assay; 330,000 tested, 0.19% active; Potency, µM (titrated, usually from 32.9 µM), most hits filed as activators; S. cerevisiae expressing SARS-CoV PLpro, growth rescue; calls by dose curve; note: nearly all actives have a fitted effect of over 55% in size
Pf growth 96h = P. falciparum growth inhibition at 96 hours; P. falciparum luciferase reporter growth, 96 h; Potency, µM (top dose mostly 28.7 µM), actives largely listed as inhibitors; 320,000 tested, 6.9% active; AID 504834
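P. falciparum expressing integrated firefly luciferase grown in erythrocytes (2% hematocrit, 0.05% parasitemia final) with compounds for 96 hours at 37 C, 5% CO2. Growth inhibition read as loss of luminescence after adding luciferase detection reagent.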
AmpC no deterg = inhibitors of E. coli AmpC beta-lactamase without detergent | AmpC nitrocefin hydrolysis, absorbance 480 nm, 0.0001% Triton | Potency, µM (series often up to 57.1 µM), hits mostly inhibitors | 330,000 tested, 0.52% active; note: nearly all actives have a fitted effect of over 20% in size
Target sequence (P00811 whole entry, looked up): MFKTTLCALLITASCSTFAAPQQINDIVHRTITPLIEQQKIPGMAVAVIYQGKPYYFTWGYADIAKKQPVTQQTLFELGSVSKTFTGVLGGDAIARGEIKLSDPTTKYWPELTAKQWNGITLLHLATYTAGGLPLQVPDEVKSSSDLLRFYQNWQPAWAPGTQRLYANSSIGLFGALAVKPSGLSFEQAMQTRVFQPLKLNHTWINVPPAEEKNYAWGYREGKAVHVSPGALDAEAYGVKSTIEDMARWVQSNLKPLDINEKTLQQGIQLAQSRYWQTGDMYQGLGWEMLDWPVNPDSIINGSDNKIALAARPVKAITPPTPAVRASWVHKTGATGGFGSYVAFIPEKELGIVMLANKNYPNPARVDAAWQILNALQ
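AmpC (5.3 nM in the dispensed reagent) in 20 mM phosphate pH 7.0 with 0.01% (detergent screen) or 0.0001% Triton X-100 was preincubated with compounds for 15 min at room temperature. Nitrocefin was then added from an 800 uM solution, and hydrolysis was followed at 480 nm.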
AmpC detergent = AmpC beta-lactamase inhibition with detergent present; 370,000 tested, 0.041% active; AmpC hydrolysis of nitrocefin, absorbance 480 nm, 0.01% Triton; P00811; Potency, µM (highest dose often 114 µM), most hits filed as inhibitors; note: nearly all actives have a fitted effect of over 25% in size
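20 mM phosphate pH 7.0 + 0.01% (detergent screen) or 0.0001% Triton X-100; 5.3 nM AmpC reagent; cpd preinc 15 min RT; nitrocefin (800 uM stock) to start; A480 q20 s × 4 min; Activity was normalised to no-enzyme and no-compound control wells.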
Sm TGR block = S. mansoni TGR enzyme inhibition | purified TGR, DTNB reduction, TNB absorbance 405 nm | Q962Y6 | 360,000 tested, 3% active | Potency, µM (highest dose often 114 µM), usual class: inhibitors; note: nearly all actives have a fitted effect of over 60% in size
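First, TGR (20 nM dispensed) and NADPH were mixed with compound. Second, a 15 min room-temperature incubation followed. Third, further NADPH and then DTNB were added to start the reaction. Finally, TNB absorbance was monitored kinetically.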
Each line names hits and unclear results; the compound was inactive in the other large screens; ! = a repeat was not active. Compounds with a hit are over-represented: about 12% of the library has one in this group of screens. Unless noted, calls come from the whole dose curve; as a rule, active = well fitted curve in the direction sought with a large enough effect; inconclusive = small, poorly fitted or top-dose-only effect, or another doubt; inactive = no such curve, though single readings can be large; an effect the other way counts as inactive or inconclusive.

CCOc1ccccc1C1c2[nH]c3ccccc3c2C[C@H]2C(=O)N(C3CCN(Cc4ccccc4)CC3)CC(=O)N12 (stereo partly specified)	Pf growth 48h 0.93µM, Pf growth 96h 0.74µM
CC(=O)Nc1cccc2c1C(=O)N(c1cccc(OC(C)=O)c1)C2=O	none
COc1ccc(C(c2c(NC(=O)c3ccco3)sc(C)c2C)N2CCOCC2)cc1 (stereo unspecified)	Pf growth 48h inconclusive
Cc1ccc(/C(=C\CN2CCCC2)c2ccccn2)cc1	Pf growth 96h 13.5µM!
COc1cc(C2OC(=O)c3c2ccc(OC)c3OC)ccc1O (stereo unspecified)	Pf growth 48h 7.38µM, Sm TGR block 28.2µM
CN1c2ccccc2Oc2c(c(=O)n(C)c(=O)n2C)C1c1cccc([N+](=O)[O-])c1 (stereo unspecified)	Pf growth 96h inconclusive
COc1ccc([C@H]2CC(=O)C=C(c3ccc(CNC(=O)OC(C)(C)C)cc3)C2)cc1	Pf growth 48h 11.7µM, Pf growth 96h 5.86µM
CC(C)CC1Nc2ncnc(N3CCN(c4ccccn4)CC3)c2N(Cc2ccccc2)C1=O (stereo unspecified)	none (no result: Pf growth 48h, Pf growth 96h, AmpC detergent, Sm TGR block)
Nc1nonc1-c1nc2ccccc2n1CC(=O)NC1CCCC1	Pf growth 96h 10.4µM
COc1cc(OC)c(OC)cc1/C=C/C(=O)c1ccc(NS(=O)(=O)c2ccc(C)cc2)cc1	Pf growth 48h 9.3µM, Pf growth 96h 13µM, AmpC no deterg inconclusive
CC(C)c1ccc(Nc2c(-c3ccc(N(C)C)cc3)nc3cnccn23)cc1	none (no result: Pf growth 48h, SARS PLpro yeast, Pf growth 96h, AmpC no deterg)
Cc1cccc(N(Cc2ccccc2)C(=O)CSC(C)C(=O)Nc2cc(C)on2)c1 (stereo unspecified)	Pf growth 48h inconclusive, Pf growth 96h 10µM
O=C(Nc1ccc(Cl)cc1)Nc1nc(-c2ccccc2O)cs1	Pf growth 48h 1.7µM, Pf growth 96h inconclusive
O=C(Nc1nc2ccccc2s1)c1cccc(S(=O)(=O)N2CCc3ccccc32)c1	Pf growth 48h inconclusive, Pf growth 96h inconclusive
COc1ccc(Cc2nc(-c3ccc(-n4cccc4)cc3)no2)cc1OC	Pf growth 96h inconclusive, AmpC no deterg 8.9µM
CN(C)c1ccc(CNC(=O)CN2C(=O)CCn3nc(-c4cn(C)c5ccccc45)cc32)cc1	none (no result: Pf growth 48h, SARS PLpro yeast, Pf growth 96h, AmpC no deterg)
CC1CCc2nn(CC(=O)NC3CCCC(C)C3C)cc2C1 (stereo unspecified)	Pf growth 96h 0.37µM, AmpC no deterg 1µM
Cc1onc(-c2ccccc2Cl)c1C(=O)OCN1C(=O)c2ccccc2C1=O	Pf growth 96h 13.1µM, AmpC detergent inconclusive
COc1cc(OC)c2nc(C)c3c(c2c1)N(c1ccc(O)cc1)CC3	Pf growth 48h inconclusive, Pf growth 96h 13µM
Cc1nc2cc(NC(=O)CCS(=O)(=O)c3ccccc3)ccc2s1	AmpC detergent inconclusive
Cc1ccc(C)c(-n2nnnc2SCC(=O)Nc2cccc(-c3nnc4n3CCCCC4)c2)c1	Pf growth 48h 9.3µM, Pf growth 96h inconclusive, AmpC detergent inconclusive
O=C(Nc1nnc(S(=O)(=O)N2CCCc3ccccc32)s1)c1ccc(Cl)cc1	none (no result: Pf growth 48h, SARS PLpro yeast, Pf growth 96h, AmpC no deterg)
O=C1C2=C(C(=O)c3ccccc31)C1O[C@](c3ccsc3)(Cc3c1ccc1ccccc31)O2	Pf growth 48h inconclusive, Pf growth 96h inconclusive, Sm TGR block inconclusive
CC(=O)NC(=S)Nc1ccc(NC(=S)NC(=O)/C=C/c2ccco2)cc1	Sm TGR block 18µM
O=[N+]([O-])c1cc(CSC2=NCCN2)ccc1O	none
Cc1ccc(OCC(=O)N2CCN(S(=O)(=O)c3ccccc3[N+](=O)[O-])CC2)cc1	Pf growth 48h 9.28µM
CCc1ccc(C(=O)NNC(=O)c2ccc(OCC(=O)N3CCOCC3)c(OC)c2)cc1	none
CCC(Sc1ncc(S(=O)(=O)c2ccc(Cl)cc2)c(=O)[nH]1)C(=O)Nc1ccc(OC)cc1 (stereo unspecified)	none (no result: Pf growth 48h, SARS PLpro yeast, Pf growth 96h, AmpC no deterg)
COc1ccccc1NC(=O)Nc1c(C)nn(C)c1C	none
CNS(=O)(=O)c1cn(CC(=O)NCc2ccc(N(C)C)cc2)cc1S(=O)(=O)NC	none
C=CCOc1ccc(Br)cc1/C=N/O	AmpC detergent inconclusive (no result: Pf growth 48h)
N#Cc1cc2ccccc2nc1SCC(=O)Nc1ccc(S(=O)(=O)N2CCCC2)cc1	Pf growth 48h 9.3µM, Pf growth 96h inconclusive
c1ccc2c(c1)nc(NCc1ccc3c(c1)OCO3)n2CCN1CCOCC1	none (no result: Sm TGR block)
CC(=O)Nc1ccc(NC(=O)c2nc(S(=O)(=O)Cc3cccc(C)c3)ncc2Cl)cc1	Pf growth 96h inconclusive, Sm TGR block 7.1µM
COc1ccc(-c2noc(CCC(=O)NCc3ccco3)n2)cc1	Sm TGR block 39.8µM
Cc1onc(-c2c(Cl)cccc2Cl)c1C(=O)N1CCc2ccccc21	Pf growth 48h 8.28µM
CC(Oc1ccc(Cl)cc1)C(=O)Nc1nccs1 (stereo unspecified)	Pf growth 48h 4.1µM (no result: Pf growth 96h)
COc1ccc2c(c1)C(=O)N1[C@H]3c4cc(Cl)ccc4OC[C@@H]3[C@H](c3ccccc3)[C@]1(C)C(=O)N2	none (no result: Pf growth 48h, Pf growth 96h, AmpC detergent, Sm TGR block)
CCN(C(=O)c1cc2cc3ccc(OC)cc3nc2o1)c1cccc(C)c1	none (no result: Pf growth 48h, SARS PLpro yeast, Pf growth 96h, AmpC no deterg)
NC(Cc1cc(O)c(O)cc1O)C(=O)O (stereo unspecified)	AmpC no deterg 7.08µM, AmpC detergent 50.1µM, Sm TGR block 15.8µM
CCC/C(O)=C1\C(=O)CCCC1=NC(C)C(=O)O (stereo unspecified)	Pf growth 48h inconclusive, Pf growth 96h 3.7µM
c1ccc2c(c1)nc1n2C2(N3CCOCC3)CCCC2C1N1CCOCC1 (stereo unspecified)	Sm TGR block 31.6µM
Cc1cc2oc(C(=O)Nc3ccc(S(=O)(=O)Nc4ncccn4)cc3)cc(=O)c2cc1C	none (no result: Pf growth 48h, SARS PLpro yeast, Pf growth 96h, AmpC no deterg)
CCCCCCCN1C(N(C)C)=NC[C@@H]1Cc1ccccc1	Pf growth 48h 4.65µM, Pf growth 96h inconclusive, AmpC detergent inconclusive
O=C(CSc1nc2ccccc2c(=O)n1-c1ccc(F)cc1F)Nc1ccc2c(c1)CCC2	Pf growth 48h 9.28µM, Pf growth 96h inconclusive
COc1cc2c(C(=O)N3CCN(c4cccc(C)c4)C(C)C3)cn(CC(C)C)c(=O)c2cc1OC (stereo unspecified)	none (no result: Pf growth 48h, SARS PLpro yeast, Pf growth 96h, AmpC no deterg)
CSc1ccc(CN(C)C(=O)CNC(=O)c2ccc3c(c2)OCO3)cc1	Pf growth 48h 4.15µM, Pf growth 96h 8.28µM
O=C(O)CCCNC(=O)/C(=C\C=C\c1ccccc1)NC(=O)c1ccccc1Cl	Sm TGR block 40µM
CN(C(=O)CC1C(=O)NCCN1CC(c1ccccc1)c1ccccc1)C(C1CC1)C1CC1 (stereo unspecified)	Pf growth 48h inconclusive, Pf growth 96h inconclusive, Sm TGR block 45µM
O=S(=O)(NCc1ccco1)c1ccc(Cl)cc1Cl	Pf growth 96h inconclusive, AmpC detergent inconclusive, Sm TGR block 44.7µM
C=CCc1ccccc1OCC(O)CN(C(C)C)C(C)C (stereo unspecified)	Pf growth 48h inconclusive, AmpC detergent inconclusive
CCc1ccc2oc(C(=O)Nc3ccccc3C(=O)OC)cc(=O)c2c1	none (no result: Pf growth 48h, SARS PLpro yeast, Pf growth 96h, AmpC no deterg)
COC(=O)CNC(=O)COc1ccccc1	none (no result: Pf growth 48h)

Source: PubChem (National Center for Advancing Translational Sciences (NCATS))
